# Assay outcomes from PubChem BioAssay.
# This is a sample that favours compounds with a hit; in the whole collection about 11% have one here.
# MCF10A rerep: inducers of DNA re-replication in MCF 10A breast cells; MCF 10A DNA re-replication, Hoechst nuclear intensity, 48 h; Potency, µM (doses to about 46.1 µM), for inactives: at the highest dose activity, positive = re-replication, actives largely listed as activators; 350,000 compounds, 2.9% hits; AID 624296; note: potency is the fitted concentration of half-maximal effect; % of control where 0% means no effect; nearly all actives have a fitted effect of over 50% in size
# IL1B secr inh: blocks inflammasome-driven IL-1 beta release; THP-1 LPS/ATP IL-1B secretion, AlphaLISA, 16 h; hits give low values; activity change, % at 57.5 µM; 360,000 compounds, 4.7% hits; in the data active = activity change below about -50%; inconclusive = mostly about -30% to -49%; note: % is set by controls: 0 for no effect and ±100 for the full control effect
#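 THP-1 cells pretreated 1 hr with compounds (up to 57.5 uM final), then stimulated with LPS (250 ng/mL final) plus ATP (1.25 mM final); secreted IL-1B measured by AlphaLISA after 16 hr, decreased signal indicating inhibition.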
# SW480 rereplic: inducers of DNA re-replication in SW480 colon cancer cells; SW480 DNA re-replication, Hoechst DNA content imaging, 48 h; 340,000 compounds, 1.8% hits; Potency, µM (doses to about 46.1 µM), without a hit: at the top dose re-replication activation, hits mostly activators; note: potency is the fitted concentration of half-maximal effect; % of control where 0% means no effect; nearly all actives have a fitted effect of over 55% in size
#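 SW480 cells exposed to compounds for 48 hr at 37 C, 5% CO2, then Hoechst-stained 40 min. Nuclear DNA content imaged by fluorescence scanning (405 nm excitation, 500-530 nm emission); re-replication scored as increased high-intensity nuclei.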
# Gal4-VP16 FLuc: inhibits Gal4-VP16 luciferase reporter, ROR gamma counter-screen; Drosophila S2 Gal4-VP16 UAS-luciferase, luminescence, 20 h; Potency, µM (top dose mostly 53.6 µM), inactives show at the top dose activity, negative = inhibition, actives largely listed as inhibitors; 310,000 compounds, 3.5% hits; AID 2546;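 note: Gal4-VP16 expression switched on by copper sulfate through the metallothionein promoter; potency is the fitted concentration of half-maximal effect; % is set by controls: 0 for no effect and ±100 for the full control effect; nearly all actives have a fitted effect of over 50% in size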
# RORg inh: inhibitors of mouse ROR gamma transcriptional activity | P51450 | Potency, µM (series often up to 53.6 µM), for the others: at the top dose activity change, negative = inhibition, hits mostly inhibitors | 310,000 compounds, 5.4% hits | Drosophila S2 Gal4-RORgamma UAS-luciferase reporter, 20 h; note: potency is the fitted concentration of half-maximal effect; % is set by controls: 0 for no effect and ±100 for the full control effect; nearly all actives have a fitted effect of over 60% in size
# Target sequence (P51450 whole entry, looked up, the tested form may be a part): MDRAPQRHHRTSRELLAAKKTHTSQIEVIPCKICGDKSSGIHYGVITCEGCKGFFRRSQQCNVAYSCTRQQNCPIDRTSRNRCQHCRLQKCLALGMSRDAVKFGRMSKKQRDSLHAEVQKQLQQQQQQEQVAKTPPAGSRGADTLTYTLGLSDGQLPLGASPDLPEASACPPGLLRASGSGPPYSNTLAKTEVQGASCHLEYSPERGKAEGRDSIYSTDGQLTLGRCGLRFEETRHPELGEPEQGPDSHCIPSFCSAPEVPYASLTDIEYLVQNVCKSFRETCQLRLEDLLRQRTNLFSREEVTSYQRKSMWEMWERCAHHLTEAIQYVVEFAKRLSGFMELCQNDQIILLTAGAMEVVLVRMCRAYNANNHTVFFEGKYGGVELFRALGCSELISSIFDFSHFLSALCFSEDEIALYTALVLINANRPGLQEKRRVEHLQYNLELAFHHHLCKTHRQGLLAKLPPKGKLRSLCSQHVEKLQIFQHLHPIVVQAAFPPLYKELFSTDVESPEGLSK
#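 Stable Schneider cell line, Gal4 DNA-binding domain fused to ROR gamma, UAS-luciferase. Cmpd 1 hr RT → CuSO4 700 uM final → 20 hr RT → luciferase reagent 10 min → luminescence.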
# Active calls of the source: *; i = inactive; u = inconclusive; x = not tested or not shown; [ ] = dose if it differs, or a comment. Unless noted, calls come from the whole dose curve; as a rule, active = well fitted curve in the direction sought with a large enough effect; inconclusive = small, poorly fitted or top-dose-only effect, or another doubt; inactive = no such curve, though single readings can be large; an effect the other way counts as inactive or inconclusive.
SMILES,MCF10A rerep,IL1B secr inh,SW480 rereplic,Gal4-VP16 FLuc,RORg inh
COc1ccc2cc(C3=CCCC3(C)C(=O)O)ccc2c1 (configuration not stated),8%,20,-3%,x,x
COc1ccccc1CN1CC[C@@]2(CCCN(C(=O)c3cccc(F)c3)C2)C1,x,x,x,-7%,-34%
O=C(Nc1cccc(O)c1)c1cc(-c2ccccc2Cl)on1,15%,u,2%,1.3µM*,0.22µM*
FC(F)(F)c1ccccc1/C=N/n1c(C2CCCCC2)n[nH]c1=S,u,-14,0%,u,7.9µM*
O=C(Nc1cccc([N+](=O)[O-])c1)NC1CCCCCCC1,u,-93*,u,u,u
O=C1[C@H]2[C@H]3[C@H](O)[C@H](O)C/C(=N/OC[C@@H](O)COCc4ccco4)[C@@H]3CC[C@@H]2C(=O)N1c1cccc(Oc2ccccc2)c1,x,x,x,1%[10 µM],-6%[10 µM]
Cc1cc(C)c2c(NC(=S)NC(=O)c3ccccc3)n[nH]c2n1,u,11,-42%,u,5.6µM*
Cc1c(C(=O)Nc2ccc(S(=O)(=O)N(C)C3CCN(C)CC3)cc2)oc2c(Cl)cccc12,u,-96*,u,x,x
CC1CCN(Cc2nnnn2CCCC(=O)NC(c2ccccn2)C(F)(F)F)CC1 (configuration not stated),21µM*,2,3%,17%,12%
Cc1ccc(NC(=O)CSCC(=O)N(C)Cc2c(F)cccc2Cl)cc1,x,-13,x,x,x
CCOc1ccc(-n2c(-c3ccc(Br)cc3)c[n+]3c2CCCCC3)cc1,u,-79*,0%,22µM*,u
COc1cccc(C(=O)Nc2ccccc2OC(F)(F)F)c1,0%,u,-2%,-15%,-3%
COc1ccc(OCC2CC3C(CCC(C)C3c3ccc(Br)cc3)C(=O)O2)cc1 (configuration not stated),x,x,x,-5%[10 µM],-20%[10 µM]
CC1CCCN(C(=O)CN2C(=O)NC(C)(c3ccc4ccccc4c3)C2=O)C1 (configuration not stated),-27%,-4,-2%,x,x
COc1ccc(S(=O)(=O)N2CCC(C(=O)N[C@@H](C)C(=O)NCc3cccnc3)CC2)cc1,x,-13,x,x,x
Cc1ccc(NC(=O)CCC(=O)N/N=C/c2cccs2)cc1,2%,14,9.2µM*,13%,10%
COc1ccc(C2c3ccc(O)cc3Oc3ncn(CCN4CCOCC4)c(=N)c32)cc1 (configuration not stated),1%,u,15%,-4%,17%
COC(=O)c1cc(NC(=O)c2cccc(C(F)(F)F)c2)c(=O)oc1C/C=N/OCc1cccc(Cl)c1Cl,18µM*,10,13%,-5%,16%
CCOC(=O)c1ccccc1NC(=O)COC(=O)C(CC)Oc1ccccc1 (configuration not stated),x,3,x,x,x
O=C(Nc1nc2ccccc2s1)c1cccc(S(=O)(=O)N2CCc3ccccc32)c1,10%,25,-2%,-8%,u
COc1ccc(C(=O)Nc2nc3c(s2)Cc2cc(OC)ccc2-3)cc1,-5%,-53*,-8%[9.22 µM],35µM*,u
O=C(NCCNC(=O)c1ccccn1)c1ccc(Cl)cc1,-3%,1,5%,4%,-1%
O=[N+]([O-])c1nccn1CCCCCCN1CCOCC1,x,50,x,x,x
CC1CCc2nc(NC(=O)c3ccc(S(=O)(=O)N4CCCc5ccccc54)cc3)sc2C1 (configuration not stated),1%,-9,0%,-20%,6.3µM*
CC(C)(C)[C@@H]1CCC(=O)N(CC[C@H](Sc2ccc(Br)cc2)c2ccccc2)CC1,u,0,u,x,x
SMILES,MCF10A rerep,IL1B secr inh,SW480 rereplic,Gal4-VP16 FLuc,RORg inh
CCOC(=O)c1c(CN(C)C)oc2cc(CN(C)C)c(O)c(CSc3ccccc3)c12,-3%,-50*,3%,1%,1%[10 µM]
C[C@@]12C=Cc3occc3[C@H]1CC[C@]13CC(=O)[C@@H](CC[C@H]12)C3,x,x,x,-6%,-23%
O=[N+]([O-])c1cccc(-c2ccc(/C=N/NC(=S)NCc3ccco3)o2)c1,u,-11,-2%,3.2µM*,0.45µM*
Cc1cn([C@H]2C[C@H](O)[C@@H](CCC(=O)NCCN3CCCCC3)O2)c(=O)[nH]c1=O,-1%,16,1%,x,x
Fc1ccc(-n2c(Cc3cccs3)n[nH]c2=S)cc1Cl,u,1,0%,-6%,14µM*
OC(c1ccc(Cl)cc1)c1ncc(-c2cccc(F)c2)[nH]1 (configuration not stated),x,-9,x,x,x
O=C(Nc1ccc(-c2nc3ccccc3[nH]2)cc1)c1ccc2c(c1)OCO2,-5%,44,3%,11µM*,u
COc1ccccc1N(CC(=O)NCC1CCCO1)C(=O)CNS(=O)(=O)c1ccc(Cl)cc1 (configuration not stated),0%,-10,0.73µM*,-11%,36%
Nc1c(C(=O)Nc2ccc(Cl)cc2)sc2nc(N3CCOCC3)c3c(c12)CCCC3,2.1µM*,0,16%,1%,-2%
Cc1cc(C)c(OCC(=O)Nc2nc3ccccc3[nH]2)c(C)c1,0.82µM*,-13,-29%,-27%,11µM*
COC(=O)[C@H](C)N(Cc1ccc(Cl)c(Cl)c1)S(=O)(=O)CCNC1CCCC1,7%,u,u,x,x
CN(C)c1cccc2c(/C=N/O)ccc(N(C)C)c12,26%,7,-8%,-7%,-26%
CCN(CC)CCNC(=O)c1ccc(Cl)c(S(=O)(=O)Nc2ccc(Cl)cc2)c1,18%,-9,-9%,20µM*,u
Cc1cc(C)cc(N(CC(=O)N/N=C/c2ccncc2)S(=O)(=O)c2ccccc2)c1,11%,-54*,-2%,-8%,-19%
C=CC[C@@](C(C)=O)(C(=O)OC)C(NC(=O)OC)c1ccccc1 (some centres not stated),x,x,x,-11%,-23%
N#Cc1c(SCC(=O)Nc2nccs2)sc2c(O)cc(=O)[nH]c12,0%,-7,-8%,19%,15%
COc1cccc(NC(=O)CN(C)C(=O)c2cc(-c3ccc(F)cc3)nc3ccccc23)c1,u,-62*,19%,x,x
O=C(Nc1cccc(O)c1)c1cc(-c2ccc3c(c2)OCO3)on1,2%,-8,4%,1.4µM*,4µM*
O=[N+]([O-])c1cccc(CN2CCCCCC2)c1,6%,-2,-8%,-19%,-1%
Cc1ccccc1OCC(=O)N/N=C/c1cccc2cccnc12,17%,i,u,14µM*,11µM*
Cc1nnc(NC(=O)C2CC(=O)N(Cc3ccccc3)C2)s1 (configuration not stated),8%,-6,-1%,4%,-20%
N=C(N)SCc1ncccc1O,4%,-5,5%,2%,2%
